This note sets out measurements from PubChem BioAssay AID1347076 (National Center for Advancing Translational Sciences (NCATS), 2019).

Hit rate of the full screen: of about 400,000 compounds, about 13,000 (3.2%) were called active. Inconclusive results (about 18%) are left out. Calls come from the whole dose curve; as a rule, active = well fitted cell-killing curve with a large enough effect; inconclusive = small, poorly fitted or top-dose-only effect, or effect the other way; inactive = flat fitted curve, though single readings scatter. Shown is part of a subset that was picked to be rich in actives. A call without a number means that no potency is given here.
Potency is the fitted concentration of half-maximal effect.

A short description of the experiment: qHTS assay for MDR1-selective chemotherapeutics: Primary screen using the drug-selected MDR subline cells KB-V1. Note: nearly all actives have a fitted effect of over 60% in size. The note with it: KB-V1 MDR cells viability, CellTiter-Glo, 72 h; series mostly up to 46.1 µM. Summed up: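 Cytotoxicity via CellTiter-Glo luminescence after 72 h compound exposure at 37 degrees C. Cells: drug-selected KB-V1 line, DMEM phenol-red free plus 10% FBS. Compounds tested at multiple concentrations; normalized data fitted to concentration-effect curves.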
`COc1ccc(NC(=O)C2(C)Cc3c(-c4cccc(NC(C)=O)c4)ccnc3O2)cc1OC` (stereo not drawn): the Potency result is “inactive”. Consider `COc1cccc(NC(=O)Nc2ccc(F)cc2)c1`, for which the Potency result was “inactive”. Take `CCC(C)N1C(=O)S/C(=C/c2ccc(Sc3nc4ccccc4[nH]3)o2)C1=O` (stereo not drawn): the Potency is 5.17 µM (active). Consider `O=c1cc(CN2CCCCCCC2)c2c(ccc3ccccc32)o1`, for which the Potency result was “inactive”. `CN1CCN(C(CNC(=O)c2ccccc2F)c2ccc3c(c2)OCO3)CC1` (stereo not drawn): the Potency result is “inactive”. With `CCN(CC)c1ncnc2c1ncn2[C@H]1CN(Cc2cccs2)C[C@@H](CO)O1`, the Potency result is “inactive”. With `CNC(=S)NNC(=O)c1sccc1OCc1ccccc1`, the Potency result was “inactive”. Consider `COc1ccc(Nc2cc(C)nc(-n3nc(C)cc3C)n2)cc1`, for which the Potency is 0.231 µM (active). Take `CC1CN(c2nc(Nc3ccccc3)nc(N)c2[N+](=O)[O-])CC(C)O1` (stereo not drawn): the Potency entry is “inactive”. In the case of `COc1ccc(OCC(=O)Nc2cc(C)c(Cl)cc2OC)c([N+](=O)[O-])c1`, the Potency entry is “inactive”. As to `Cc1cc(C)cc(NS(=O)(=O)c2ccc3[nH]cc(C(=O)N4CCCCC4)c(=O)c3c2)c1`, the Potency result is “inactive”.

`Cc1cccc(N2CCN(S(=O)(=O)c3ccc4[nH]c5c(c4c3)CCCCC5)CC2)c1C`: the Potency entry was “inactive”. For the compound `CS(=O)(=O)N1CCCCC1c1cc(C(=O)NCc2ccccc2)no1` (stereo not drawn), the Potency entry is “inactive”. On to `Cc1ccc(Cn2c(=O)n(-c3ccc(C)cc3)c(=O)c3c2c2cc(C)ccc2n3C)cc1`, for which the Potency result was “inactive”. Next, `CCN(CC)c1nc(C#N)nc(OC)n1`: “inactive”; `Cc1cccc(CN2CCN(C3CN(Cc4cn(Cc5ccccc5F)nn4)S(=O)(=O)C3)CC2)c1` (stereo not drawn): “inactive”. On to `CSCCC(NC(=O)c1ccccc1)C(=O)N1CCCCCCC1` (stereo not drawn), for which the Potency entry was “inactive”. As to `CCN(CC)Cc1nc2sc(C)c(C)c2c(=O)[nH]1`, the Potency result was “inactive”.

`CC(=O)Cn1cnc2c(cnn2-c2ccccc2)c1=O`: the Potency result was “inactive”.

Consider `CC(C)c1cc(C(=O)N(C)C2CCCN(Cc3ccccc3F)C2)n(C)n1` (stereo not drawn), for which the Potency entry is “inactive”. For `O=C(Nc1ncccc1O)c1ccc(C(=O)c2ccccc2)cc1` the value was 23.1 µM (active); for `COc1cc(NC(=O)C2=CC(c3ccc(C)cc3)=NS(=O)(=O)N2C)cc(OC)c1OC`, “inactive”; for `COc1ccc(C)cc1-n1c(-c2ccc(C)cc2)cc2c1CC(C)(C)CC2=O`, “inactive”. For `O=C(Nc1ccc(OCCO)cc1)c1csc([C@H]2C[C@H](O)[C@@H](CO)O2)n1`, the Potency entry is “inactive”.

Turning to `O=C(C[C@H]1CC[C@@H](NC(=O)c2ccncc2)[C@@H](CO)O1)NCC1CC1`, the Potency entry was “inactive”.

As for `O=[N+]([O-])c1cc(-c2nc(-c3ccccc3)no2)ccc1NCc1ccco1`, the Potency entry was “inactive”.

For `CCOc1ccccc1NC(=O)Cc1cccs1`, the Potency entry is “inactive”. For `CC12CCC(C(=O)N(NC(=O)c3ccccc3O)C1=O)C2(C)C` (stereo not drawn), the Potency was 3.26 µM (active).

In the case of `Cc1ccc(CN(C)CC(=O)Nc2cccc([N+](=O)[O-])c2)o1`, the Potency result was “inactive”. As for `O=C(COC(=O)c1ccccc1OCCOc1ccccc1)Nc1cccc(Br)c1`, the Potency entry is “inactive”. `COc1ccc(CCNS(=O)(=O)c2cc(-c3cc(C)no3)ccc2C)cc1OC`: the Potency result was “inactive”. On to `C=CCn1c(SCC(=O)NC(=O)Cc2ccccc2)nc2ccccc2c1=O`, for which the Potency result was “inactive”. In the case of `Cc1cc(C)c(S(=O)(=O)NN=C2c3ccccc3[C@H]3Cc4csc[n+]4[C@@H]23)c(C)c1`, the Potency entry was “inactive”. Next, `COc1ccc2c(CN3CCN(S(=O)(=O)c4cccs4)CC3)cc(=O)oc2c1`: 13 µM (active); `CCOC(=O)c1cnn2c(SC)ncnc12`: “inactive”; `CCC(=O)N1CCCC1(C)C(=O)Nc1ccc2c(c1)CCN2C(C)=O` (stereo not drawn): “inactive”.

In the case of `Cc1nc(SCC(=O)N2CC(=O)Nc3ccccc32)c2c(C)c(C)sc2n1`, the Potency entry was “inactive”. As to `NC(=O)Cc1nc2scc(-c3ccc(Cl)cc3)c2c(=O)[nH]1`, the Potency entry was “inactive”. As to `COc1ccc2c(c1)O/C(=C\c1ccccc1O)C2=O`, the Potency result is “inactive”. Take `CCOC(=O)c1c(NC(=S)SC)sc(C(=O)N2CCc3ccccc3C2)c1C`: the Potency entry was “inactive”. `C/C(=N\NC(=O)CNc1cccc2ccccc12)c1ccc(Br)s1`: the Potency result is “inactive”. Regarding `C=CC[n+]1c(-c2ccc(C)cc2)csc1NNC(=O)Nc1ccccc1`, the Potency is 14.6 µM (active).

For `CCCn1c(=N)n(CC(=O)c2ccc(Cl)c(Cl)c2)c2ccccc21`, the Potency result is “inactive”. With `O=c1c2ccccc2n(Cc2cccc(Cl)c2)c(=O)n1Cc1ccccc1`, the Potency result is “inactive”. As for `COC(=O)CCCCC1=CCC2C(=O)C=C(O)C2C1` (stereo not drawn), the Potency entry was “inactive”. Regarding `O=C(NCCCNC(=O)c1ccccc1Cl)c1cnccn1`, the Potency entry was “inactive”.

Regarding `CC(=NNC(N)=O)C1CC2CCC1CC2` (stereo not drawn), the Potency entry was “inactive”. In the case of `CNc1cncc(-c2ccc(NS(C)(=O)=O)cc2)n1`, the Potency was 5.17 µM (active).

Take `CCOC(=O)N1CCN(C(=O)C[C@@H]2C[C@@]3(C(=O)OC)CC(C)(C)CC=C3N(Cc3ccco3)C2=O)CC1`: the Potency result was “inactive”. With `CC(=O)c1ccc(OCC(=O)N(C)C2CCS(=O)(=O)C2)cc1` (stereo not drawn), the Potency result is “inactive”.

As to `C/C(=N\NC(=O)COc1c(C)cccc1C)c1cccs1`, the Potency entry is “inactive”. Turning to `O=C(Cc1cccs1)N1CCCC(c2nc(-c3ccc(S(=O)(=O)N4CCCC4)cc3)no2)C1` (stereo not drawn), the Potency was 20.6 µM (active).

On to `COC(=O)N/N=C/c1cn(CCCOc2ccc(C)cc2)c2ccccc12`, for which the Potency was 18.4 µM (active). `O=C(Nc1cccc(S(=O)(=O)N2CCCCC2)c1)c1cncc(Br)c1`: the Potency result is “inactive”. Next, `O=C(Cc1ccccc1)N/N=C/c1ccc(Cl)cc1Cl`: 23.1 µM (active).

Take `CCN1C(=O)c2ccccc2S(=O)c2ccc(C(=O)NCc3ccc(F)cc3)cc21` (stereo not drawn): the Potency result was “inactive”. As for `COc1ccc(-c2ccc(=O)n(CC(=O)Nc3ccc(Br)cc3F)n2)cc1`, the Potency result was “inactive”. As to `COc1ccc(S(=O)(=O)N2CCC(C(=O)NCCC(=O)NCCc3cccc(F)c3)CC2)cc1`, the Potency result is “inactive”. For `CCOC(=O)C1(S(=O)(=O)c2ccccc2)CCN(Cc2ccccc2)CC1` the value was 16.4 µM (active); for `Cc1ccc(S(=O)(=O)Nc2nc(C)cc(-n3nc(C)cc3C)n2)cc1`, “inactive”; for `Cc1cc([N+](=O)[O-])ccc1NS(=O)(=O)c1ccccc1`, “inactive”. For `CC(C)CN1CCC1(C)C(=O)Nc1ccc(OC(F)F)cc1` (stereo not drawn) the value was “inactive”. Regarding `O=C(Cn1nnc(-c2ccc(CN3CCOCC3)cc2)n1)NC1CCCCC1`, the Potency was 23.1 µM (active). In the case of `CN(C)C(CNC(=O)c1cccc(S(=O)(=O)N2CCc3ccccc3C2)c1)c1ccccc1` (stereo not drawn), the Potency result is “inactive”. With `Cc1ccc([C@H]2N[C@]3(CCCN(Cc4ccccc4)C3=O)[C@H]3C(=O)N(Cc4ccccc4)C(=O)[C@@H]23)cc1`, the Potency entry is “inactive”. In the case of `CCOC(=O)N1CCN(C(=O)C[C@@H]2C[C@@]3(C(=O)OC)CCCCC=C3N(CCC3=CCCCC3)C2=O)CC1`, the Potency result was “inactive”. Take `CCCNC(=O)C[C@@H]1CC[C@@H]2[C@H](COC[C@H](O)CN2C(=O)c2cc(Cl)cc(Cl)c2)O1`: the Potency entry was “inactive”.

`COc1ccc(N2CCN(S(=O)(=O)c3ccc(-c4coc(C)n4)cc3)CC2)cc1`: the Potency result was “inactive”. Regarding `Cc1ccccc1C#CC1=CC(=O)CC(C)(C)C1`, the Potency result is “inactive”. On to `Cc1ccccc1C1=NC(C(F)(F)F)(C(F)(F)F)c2c(n(-c3ccc(F)cc3)c(=O)[nH]c2=O)N1`, for which the Potency is 14.6 µM (active).

For the compound `CCc1nc2ccc(C(=O)N(C)CCN(C)C)cn2c1N(CC)CCOC`, the Potency result was “inactive”.

For `COc1ccc2c(c1)CCc1c(C(=O)Nc3cc(C)ccc3O)noc1-2`, the Potency entry was “inactive”. Consider `O=C(CCC1CCCN(C(=O)Cc2ccc(F)cc2)C1)N1CCN(c2ccccn2)CC1` (stereo not drawn), for which the Potency is 16.4 µM (active). For `Cc1ccc(-c2noc(CSc3nnnn3-c3ccccc3)n2)cc1` the value was “inactive”. `O=C(CCc1ccc(S(=O)(=O)N2CCOCC2)cc1)Nc1ccc2ccccc2c1`: the Potency was 16.4 µM (active).

`COc1ccc(Cl)cc1NC(=O)c1cccc(N2C(=O)C3CC=CCC3C2=O)c1` (stereo not drawn): the Potency result is “inactive”. With `Cc1ccc(C(=O)NC2CCN(C(=O)Nc3ccc(F)cc3)CC2)cc1`, the Potency entry was “inactive”. With `CCS(=O)(=O)N1Cc2ccccc2CC1C(=O)Nc1nc2ccc(F)cc2s1` (stereo not drawn), the Potency was 14.6 µM (active). `Cn1ncc(Br)c1C(=O)NCc1cccs1`: the Potency entry is “inactive”. Next, `COC(=O)[C@@]12C[C@@H](CC(=O)NCCCCc3ccccc3)C(=O)N(CCc3ccc(OC)c(OC)c3)C1=CCC(C)(C)C2`: 16.4 µM (active); `COc1cc(C(=O)NCc2nnc(SCC(=O)c3ccc(Cl)cc3)o2)cc(OC)c1OC`: “inactive”; `O=C(NC1CCN(Cc2ccccc2)CC1)c1cc(Br)c(Br)[nH]1`: “inactive”.

Regarding `COC(=O)c1cc(NC(=O)c2cc(C(C)(C)C)nn2Cc2cccc(C)c2)ccc1N1CCOCC1`, the Potency was 8.2 µM (active). `COc1ccc(C(=O)Cc2cnn(-c3ccccc3)c2)c(O)c1`: the Potency result is “inactive”. Take `CCCCn1c(SCC(=O)NCCc2ccc(OC)c(OC)c2)nc2c1c(=O)n(C)c(=O)n2C`: the Potency result was “inactive”. Next, `Nc1[nH]c(C(=O)c2ccccc2)c(-c2ccncc2)c1C(=O)NCc1cccc2ccccc12`: “inactive”. With `CCCC(NCC(=O)Nc1ccccc1C(=O)NC1CC1)c1ccccc1` (stereo not drawn), the Potency entry was “inactive”.

As for `CS(=O)(=O)N1CCN(c2ccc(C(=O)NC3C4CC5CC(C4)CC3C5)cc2[N+](=O)[O-])CC1` (stereo not drawn), the Potency was 11.6 µM (active). On to `COC(C(=O)NCc1ccccc1C)c1ccccc1` (stereo not drawn), for which the Potency result was “inactive”.

For `CN(C)CCNC(=O)Nc1cccc(Cl)c1Cl`, the Potency result was “inactive”. Next, `CCn1c(C(O)c2cc(OC)ccc2OC)nc2ccccc21` (stereo not drawn): “inactive”; `Cc1ccc(-c2noc(CSc3nnc(-c4ccccc4)n3C)n2)cc1`: “inactive”; `c1coc(CNc2ncnc3ccccc23)c1`: “inactive”. In the case of `Cc1cc(N2CCN(S(=O)(=O)c3ccc(C)c(C)c3)CC2)c2ccccc2n1`, the Potency was 3.26 µM (active). As to `COc1ccc(NC(=O)CN2C(=O)NC(C)(c3ccccc3)C2=O)cn1` (stereo not drawn), the Potency result is “inactive”. Consider `CC(=O)Nc1cccc(-c2ccnc3c2CC(C)(C(=O)NCc2ccco2)O3)c1` (stereo not drawn), for which the Potency entry was “inactive”. Regarding `O=C(N/N=C/c1cccc(OCc2ccccc2)c1)c1ccc(Br)o1`, the Potency result is “inactive”. Regarding `CC(Sc1nnc(C2CC2)n1C1CC1)C(=O)Nc1ccc(C(N)=O)cc1` (stereo not drawn), the Potency result was “inactive”.
